{
  "source": "PubChem BioAssay AID602310",
  "about": "(National Center for Advancing Translational Sciences (NCATS), 2012)",
  "note": "Hit rate of the full screen: of about 410,000 compounds, about 310 (0.076%) were called active. Inconclusive results (about 2%) are left out. Many of the other results were omitted from the sample, so actives are more common in it than they were. Values without a mark were called inactive. Calls follow the shape of the dose curve; as a rule, active = well fitted curve in the direction sought with a large enough effect; inconclusive = small, poorly fitted or top-dose-only effect; inactive = flat fitted curve, though single readings scatter. % is scaled to controls: 0 for no effect and ±100 for the full control effect; potency is read from the fitted curve at half-maximal effect.",
  "data": [
    {"biological_target": "DNA dC->dU-editing enzyme APOBEC-3G (Homo sapiens) (UniProt Q9HC16)", "sequence (Q9HC16 whole entry, looked up)": "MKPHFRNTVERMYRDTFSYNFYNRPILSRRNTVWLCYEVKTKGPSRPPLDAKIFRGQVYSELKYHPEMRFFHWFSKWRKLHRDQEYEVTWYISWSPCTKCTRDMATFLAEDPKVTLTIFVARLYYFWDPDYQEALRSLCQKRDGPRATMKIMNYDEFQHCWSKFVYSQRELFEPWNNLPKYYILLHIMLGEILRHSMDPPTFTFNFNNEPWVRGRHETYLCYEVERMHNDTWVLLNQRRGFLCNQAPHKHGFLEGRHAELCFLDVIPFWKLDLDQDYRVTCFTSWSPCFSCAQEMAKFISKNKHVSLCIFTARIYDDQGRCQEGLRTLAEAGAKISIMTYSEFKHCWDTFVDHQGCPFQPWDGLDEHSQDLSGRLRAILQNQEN", "assay": "qHTS for Inhibitors of Vif-A3G Interactions: qHTS; also: nearly all actives have a fitted effect of over 60% in size;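 as to activity, negative = active: hits raise eYFP signal because A3G escapes Vif-driven loss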", "details": "HeLa A3G-eYFP + Vif (tagged APOBEC3G with the HIV-1 protein that degrades it), YFP fluorescence, overnight; series mostly up to 46.1 µM; activity, negative = active: at the top concentration", "text": "The recent discovery and characterization of host restriction factors, which provide a potent defense to invading retroviruses, has provided new targets for antiviral drug development. APOBEC3G (A3G) and APOBEC3F (A3F) are potent cytidine deaminases that block HIV-1 replication; HIV-1 expresses the Vif protein, which counteracts A3G and A3F by binding to them and inducing their proteasomal degradation. The Vif-A3G and Vif-A3F interactions provide two potential targets for development of small molecules which can interfere with the ability of Vif to degrade A3G or A3F. […] To identify inhibitors that can interfere with Vif mediated degradation of A3G and A3F, we have developed Hela cell lines that stably express A3G or A3F tagged with eYFP at the C-terminal end (A3G-eYFP or A3F-eYFP, respectively) and Vif. In the absence of an inhibitor, Vif induces degradation of A3G-eYFP and A3F-eYFP, and the cells are not fluorescent. In the presence of an inhibitor, it is expected that Vif will be unable to degrade A3G-eYFP and/or A3F-eYFP, resulting in an increase in yellow fluorescence. In this assays Vif A3G was screened against the Molecular Library Small Molecule Repository (MLSMR). NIH Chemical Genomics Center [NCGC] NIH Molecular Libraries Probe Centers Network [MLPCN] MLPCN Grant: MH093245 Assay Submitter (PI): Vinay Pathak, National Cancer Institute\n5 uL of 700 cells/well of A3G-YFP cells are dispensed into black, clear bottom plates. The plates are incubated overnight at 37 deg C. 23 nL of compounds are added by pintool. The plates are incubated overnight at 37 deg C and then read on the TTP Acumen (Ex 488/ Em 500-530).", "units": {"activity, negative = active": "%"}, "values": [
      {"smiles": "CCn1c(/C=C/c2ccc([N+](=O)[O-])o2)nc2ccccc2c1=O", "Potency": "3.98 µM (active)"},
      {"smiles": "CCc1nnc(SCc2c(F)cccc2Cl)c2cc3sccc3n12", "activity, negative = active": -1.5},
      {"smiles": "COc1ccc(-c2nc3c(c(SCC(=O)Nc4ccc(C(=O)O)cc4)n2)Cc2ccccc2O3)cc1", "activity, negative = active": 3.8},
      {"smiles": "CC(C)(C)C1CCC(NC(=O)c2cnn3c2NC(=C2CC2)C=C3C(F)F)CC1", "note": "(stereo not given)", "activity, negative = active": 2.17},
      {"smiles": "OCCNc1ncnc2oc(-c3ccco3)c(-c3ccco3)c12", "activity, negative = active": -5.55},
      {"smiles": "CNCCCOc1cc2nc(N3CCCN(C)CC3)nc(NC3CCN(C)CC3)c2cc1OC", "activity, negative = active": 2.66},
      {"smiles": "COc1cc(OC)c(OC)cc1/C=C1\\C=Cc2ccccc21", "activity, negative = active": -27.6},
      {"smiles": "COc1ccc(CCNC(=O)Cn2c(=O)cc(C(F)(F)F)c3c(C)nn(C)c32)c(OC)c1", "activity, negative = active": 4.39},
      {"smiles": "CCOC(=O)c1c(C)[nH]c(C)c1S(=O)(=O)NCC(=O)NCc1cccc(C)c1", "activity, negative = active": -0.939},
      {"smiles": "O=C(COc1ccccc1C(=O)Nc1ccccc1)Nc1cccc(F)c1", "activity, negative = active": -2.9},
      {"smiles": "COc1ccc(CCNC(=O)c2ccc(CSCc3ccc(C)cc3)o2)cc1OC", "activity, negative = active": 4.58},
      {"smiles": "CN(C)CCCn1c(SCCN2C(=O)c3ccccc3C2=O)nc2ccccc2c1=O", "activity, negative = active": 0.0321},
      {"smiles": "CCOC(=O)N1CCC(NC(=O)c2cnn(-c3cccc(C)c3)c2C2CCN(C(=O)OC(C)(C)C)CC2)CC1", "activity, negative = active": 1.48},
      {"smiles": "CCOc1ccccc1NC(=O)CN1CCN(S(=O)(=O)c2ccc(Br)cc2)CC1", "activity, negative = active": 1.45},
      {"smiles": "Cc1cccc(-c2nnc(SC(C)C(=O)Nc3ccccc3)n2C)c1", "note": "(stereo not given)", "activity, negative = active": -0.805},
      {"smiles": "COc1ccc(OC)c(NC(=O)CSc2nc3ccccc3nc2N2CCCCC2)c1", "activity, negative = active": -8.14},
      {"smiles": "CCOc1n[nH]c(-c2ccccc2)n1", "activity, negative = active": 3.57},
      {"smiles": "COc1cccc(/C=N/NC(=O)c2[nH]nc3c2CCc2ccccc2-3)c1O", "Potency": "8.91 µM (active)"},
      {"smiles": "CCCNC(=O)C1CCN(c2nc3ccc(C)cc3[nH]2)CC1", "activity, negative = active": 0.307},
      {"smiles": "CCN(C(=O)CSc1nnc(C)n2c1cc1occc12)c1ccccc1", "activity, negative = active": -4.9},
      {"smiles": "Cc1cc(C)cc(NC(=O)CSc2nc3nccnc3c(=O)n2CCc2c[nH]c3ccccc23)c1", "activity, negative = active": 6.02},
      {"smiles": "CCc1nn(CC(=O)Nc2cccc(C)c2C)c(=O)c2cc3sccc3n12", "activity, negative = active": 2.56},
      {"smiles": "Cc1[nH]c2ccccc2c1C(=O)C(=O)N(C)c1ccccc1", "activity, negative = active": 0.569},
      {"smiles": "CN(C)C1=C2C=CC=CC2/C(=C2/C=Cc3ccccc32)C=C1", "note": "(stereo not given)", "activity, negative = active": -6.13},
      {"smiles": "CCCn1ccc2c(OCC(=O)NCc3ccc(F)cc3)cccc2c1=O", "activity, negative = active": -0.319},
      {"smiles": "Cc1ccccc1CSCCNC(=O)C1CCN(S(=O)(=O)Cc2ccccc2)CC1", "activity, negative = active": 2.97},
      {"smiles": "CCc1ccc(Nc2nn3c(=O)c4cc5c(cc4nc3s2)OCO5)cc1", "activity, negative = active": 3.36},
      {"smiles": "CCCCOc1ccc(C(=O)N2CC(=O)Nc3ccc(Br)cc3C2c2ccc(F)cc2)cc1", "note": "(stereo not given)", "activity, negative = active": -0.538},
      {"smiles": "O=S(=O)(c1cccc(C(F)(F)F)c1)N1CCN(c2nc(-c3cccs3)nc3ccccc23)CC1", "activity, negative = active": 0.472},
      {"smiles": "COc1cc2[nH]c(C)c(CCN3CCN(c4ccccc4)CC3)c2cc1OC", "activity, negative = active": 1.15},
      {"smiles": "CN(N=O)c1ccc(C=C2c3ccccc3-c3ccccc32)cc1", "activity, negative = active": -1.54},
      {"smiles": "Cc1csc[n+]1CCC1CCCCC1", "activity, negative = active": 1.21},
      {"smiles": "Cc1c(Cl)cccc1NC(=O)CCS(=O)(=O)c1ccc2c(c1)oc(=O)n2C", "activity, negative = active": 1.33},
      {"smiles": "Cc1csc(NCC(=O)c2c[nH]c3ccccc23)n1", "activity, negative = active": -3.43},
      {"smiles": "COc1ccc(C2/C=C\\CN(Cc3ccco3)C(C)C(=O)N2Cc2ccc(F)cc2)cc1", "note": "(stereo not given)", "activity, negative = active": 3.73},
      {"smiles": "COc1ccc(CC(=O)NCCc2sc3nc(-c4ccc(OC)cc4)nn3c2C)cc1", "activity, negative = active": 7.95},
      {"smiles": "C(=Nc1ccc(/C=C/c2ccnc3ccccc23)cc1)c1cc2c3c(c1)CCCN3CCC2", "activity, negative = active": 2.24},
      {"smiles": "O=C(Nc1ccc([N+](=O)[O-])cc1)c1cnn2c1NC(=C1CC1)C=C2C(F)F", "activity, negative = active": 0.78},
      {"smiles": "C[N+]1(CC(=O)c2cccs2)CCOCC1", "activity, negative = active": 1.57},
      {"smiles": "O=C(OC12CC3CC(CC(C3)C1)C2)c1ccc(NCc2cc(O)ccc2O)cc1", "Potency": "6.31 µM (active)"},
      {"smiles": "Cc1ccc(Cn2cnc3c(cnn3C(C)(C)C)c2=O)c(F)c1", "activity, negative = active": -1.28},
      {"smiles": "CC(C)(C)c1ccc(C(=O)NCC(c2ccc(Cl)cc2)N2CCOCC2)cc1", "note": "(stereo not given)", "activity, negative = active": 1.59},
      {"smiles": "Cn1nnnc1SCCNCc1ccc(Cl)c(Cl)c1", "activity, negative = active": -0.946},
      {"smiles": "Cc1cc(Cl)ccc1OCC(=O)N(Cc1ccc(N(C)C)cc1)C1CCS(=O)(=O)C1", "note": "(stereo not given)", "activity, negative = active": 0.29},
      {"smiles": "CCS(=O)(=O)N1CCc2cc(C(=O)NCc3ccc(C)cc3)ccc21", "activity, negative = active": 1.84},
      {"smiles": "Cc1cccc(CN2Cc3cccc4c3[C@H](C=CC4)CC2=S)c1", "activity, negative = active": 3.11},
      {"smiles": "CC1(C)CC(=O)c2cc(C(=O)NCc3ccccc3)c(=O)[nH]c2C1", "activity, negative = active": -3.12},
      {"smiles": "COc1ccccc1/C=C/c1nc(C#N)c(NC(C)c2ccccc2)o1", "note": "(stereo not given)", "activity, negative = active": 0.452},
      {"smiles": "CC(C)OC(=O)c1ccc(NCc2cc(O)ccc2O)cc1Cl", "Potency": "12.6 µM (active)"},
      {"smiles": "COc1cc(OC)c(OC)cc1/C=C/c1nc2ccccc2c(=O)n1-c1ccc(Br)c(C)c1", "activity, negative = active": -5.3},
      {"smiles": "OC(CBr)C[n+]1cccc2cc(Br)ccc21", "note": "(stereo not given)", "activity, negative = active": -3.43},
      {"smiles": "CCOC(=O)c1cc2c(=O)n3ccccc3nc2n(CC2CCCO2)c1=NC(=O)c1ccccc1Br", "note": "(stereo not given)", "activity, negative = active": -6.1},
      {"smiles": "CCN1CCN(c2ccc(/C=C/c3ccnc4ccccc34)cc2)CC1", "activity, negative = active": 1.79},
      {"smiles": "CCn1c(CNC(=O)C23CC4CC(CC(C4)C2)C3)nnc1SCC(=O)Nc1ccc(OC)cc1", "Potency": "10 µM (active)"},
      {"smiles": "COc1cc2nc(C#Cc3nc4cc(OC)c(OC)cc4[nH]3)[nH]c2cc1OC", "activity, negative = active": 0.338}
    ]}
  ]
}
